# The panel holds about 83,000 compounds, 20% with a hit somewhere; the sample as a whole holds those more often.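 A percent growth of 40 corresponds to 60% growth inhibition; 0 means no net growth; -100 means all cells died. Active threshold: below 10.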 Unmarked numbers belong to inactive results. Active and inactive are the calls of the source.
# Legend:
# Experiment in all cases: NCI-60 one-dose screen, 48 h (100 = growth as untreated, 0 = no growth, -100 = all killed)
# Conditions in all cases: 10 µM unless noted
# [1] = system: EKVX NSCLC
# [2] = system: SN12C renal
# [3] = system: UO-31 renal
# [4] = system: TK-10 renal
# [5] = system: ACHN renal
# [6] = system: CAKI-1 renal
# [7] = system: CCRF-CEM leukemia
# [8] = system: MOLT-4 leukemia
# [9] = system: SR leukemia
# [10] = system: RPMI-8226 leukemia
# [11] = system: OVCAR-8 ovarian
# [12] = system: OVCAR-5 ovarian
# [13] = system: OVCAR-4 ovarian
# [14] = system: SK-OV-3 ovarian
# [15] = system: IGROV1 ovarian
# [16] = system: OVCAR-3 ovarian
# [17] = system: HS 578T breast
# [18] = system: NCI/ADR-RES ovarian
# [19] = system: T-47D breast
Compound,growth [1],growth [2] [%],growth [3],growth [4] [%],growth [5],growth [6],growth [7],growth [8],growth [9],growth [10],growth [11],growth [12],growth [13],growth [14],growth [15],growth [16],growth [17],growth [18],growth [19] [%]
Cc1cc2nc3c4cc(Cl)ccc4n(CC(=S)NCCN(C)C)c3nc2cc1C,4.02% (active),40.9,-68.1% (active),55.6,-96.4% (active),-92.3% (active),-49.3% (active),-60.3% (active),-43.8% (active),-19.6% (active),-66.9% (active),-42.6% (active),-24.1% (active),-16.4% (active),-74% (active),-47% (active),51.4%,-56.4% (active),61.7
Cn1ccnc1C(=O)/C=C/c1ccc(NC(=O)Nc2ccc(Cl)cc2)cc1,91.7%,87.5,97.7%,131,88.4%,69.6%,62.9%,57.5%,32.6%,63.2%,81.9%,110%,76.3%,84.3%,96.7%,–,77%,76.2%,62.7
O=c1[nH]c2ccccc2cc1CSc1ccccc1Nc1nccc(-c2ccc(C(F)(F)F)cc2)n1,64.7%,70.3,72.3%,112,48%,64.4%,87.4%,63.5%,53.7%,62.6%,38.1%,103%,48.7%,117%,–,69.8%,68.3%,63.2%,66.7
COc1ccc(/C=N/NC(=O)c2[nH]c3ccc(Br)cc3c2-c2ccccc2)s1,42.8%,50,45.1%,122,27%,24.5%,9.96% (active),10.4%,5.56% (active),7.49% (active),12.3%,51.2%,75.5%,25.7%,–,22.8%,29.9%,15.8%,73.2
C#Cc1nc(C2=C(C)C(O)/C(=N/O)C2)cs1 (configuration not stated),91.3%,99.9,-91.1% (active),162,21.5%,76.5%,-27.7% (active),86.5%,-32.8% (active),-15.4% (active),94.3%,100%,89.6%,111%,-41.6% (active),125%,97.6%,1% (active),89.9
O=C(N/N=C/c1cccs1)c1[nH]c2ccc(Br)cc2c1-c1ccccc1,42.2%,45.7,49.4%,121,28.5%,25.7%,8.56% (active),11.5%,6.19% (active),3.64% (active),3.38% (active),46.1%,72.2%,36%,18%,–,27.2%,17.8%,68.4
CN1CCc2c(sc3ncnc(N/N=C/c4ccc(Cl)c(Cl)c4)c23)C1,60.8%,81.2,29.7%,137,-84.7% (active),10.6%,8.1% (active),26.6%,-22.8% (active),41.4%,31.8%,71.4%,20.9%,28.3%,–,71.5%,78.5%,–,90.4
C#Cc1nc(C2=C(C)/C(=N/OCc3ccccc3)CC2)cs1,19.4%,66.6,-93.8% (active),158,0.823% (active),-20.1% (active),-30.2% (active),60.7%,-52.4% (active),-44.1% (active),21.2%,54.6%,16.7%,-22.3% (active),-68.3% (active),–,70.9%,–,67.5
Nc1c(C(=O)Nc2ccc(C(F)(F)F)cc2)sc2nc(-c3cnccn3)cc(-c3cccs3)c12,76.1%,94.9,59.5%,174,43.3%,16.2%,84.7%,75.7%,66.3%,72.2%,66.7%,102%,63.5%,88.1%,83.9%,96%,70.3%,78.2%,90.3
N#Cc1ccc(/C=N/NC(=O)c2[nH]c3ccc(Br)cc3c2-c2ccccc2)s1,25%,42.1,36%,102,18.2%,18.3%,9.74% (active),4.12% (active),7.7% (active),-7.36% (active),2.33% (active),54.5%,54.6%,22.6%,17.3%,33.3%,23.3%,–,58.8
C#Cc1nc(C2=C(C)C(OC(C)=O)/C(=N/OC(C)=O)C2)cs1 (configuration not stated),9.96% (active),86.6,-88.9% (active),203,-66% (active),-50.2% (active),-39% (active),-35.2% (active),-25.6% (active),-45.1% (active),0.146% (active),30.1%,-46% (active),-78.4% (active),-59% (active),–,4.76% (active),-5.63% (active),67
CS(=O)(=O)c1ccc(-n2cc(/C=C/C(=O)c3ccc(NC(=O)CO[N+](=O)[O-])cc3)c(-c3ccc(Cl)cc3)n2)cc1,90.5%,88,115%,111,88.5%,109%,107%,119%,113%,108%,92.5%,97.7%,114%,89.7%,94.4%,111%,83.6%,94.4%,104
COc1ccc(C(=O)/C=C/c2ccc(OCc3ccc(C)cc3)c(OC)c2)cc1OC,61.4%,75.9,58.6%,117,75.8%,61.4%,32.2%,29.4%,9.97% (active),8.56% (active),49.1%,95.4%,60.9%,100%,–,–,91.4%,53.7%,45.6
C=CCn1c(SCC(=O)c2ccccc2)nnc1-c1c[nH]c2ccccc12,95.8%,92.7,65.7%,144,93.8%,83.1%,91.2%,92.8%,76.5%,86.6%,95.4%,103%,97.5%,120%,–,115%,97%,97.4%,95
O=C(N/N=C/c1ccc[nH]1)c1[nH]c2ccc(Br)cc2c1-c1ccccc1,24.4%,28.7,12.3%,44.5,12.2%,21.2%,5.27% (active),5.94% (active),1.89% (active),-1.05% (active),13%,43.7%,33.2%,36.7%,8.52% (active),–,29.5%,14.8%,14.1
O=C(N/N=C/c1ccc(Br)s1)c1[nH]c2ccc(Br)cc2c1-c1ccccc1,40.9%,56.3,48.6%,109,26.7%,22.8%,9.08% (active),14.2%,10.1%,5.48% (active),2.61% (active),52%,71.1%,40.6%,18.1%,9.72% (active),23.6%,–,75.7
O=C1Nc2ccccc2Oc2ccc(S(=O)(=O)CC3CO3)cc21 (configuration not stated),75.2%,71.5,65.9%,91.6,46.4%,44.1%,25.7%,42.8%,0.309% (active),44.9%,64.3%,85.5%,70.1%,122%,62.3%,–,60.6%,98.2%,47.5
